Data as given in PubChem BioAssay AID2284374 (EPA ToxCast).
Results filed as inconclusive are left out. The source made the active and inactive calls. Rule for the calls: active = hit-call score of the fitted dose curve at least 0.9, where 1 is the maximum; inconclusive = response in the unintended direction; inactive = score below 0.9.

The compounds below were run against human Peroxisome Proliferator-activated Receptor delta (PPARd), PPARD (gene 5467) (UniProt Q03181) (assay: ERF_US_NR_hPPARD: Eurofins (ERF) Nuclear Receptor (NR) Cell Based Protein-Protein Interaction LeadHunter Assay for human Peroxisome Proliferator-activated Receptor delta (PPARd) Agonism).
human Peroxisome Proliferator-activated Receptor delta (PPARd), PPARD (gene 5467), sequence (Q03181 whole entry, looked up): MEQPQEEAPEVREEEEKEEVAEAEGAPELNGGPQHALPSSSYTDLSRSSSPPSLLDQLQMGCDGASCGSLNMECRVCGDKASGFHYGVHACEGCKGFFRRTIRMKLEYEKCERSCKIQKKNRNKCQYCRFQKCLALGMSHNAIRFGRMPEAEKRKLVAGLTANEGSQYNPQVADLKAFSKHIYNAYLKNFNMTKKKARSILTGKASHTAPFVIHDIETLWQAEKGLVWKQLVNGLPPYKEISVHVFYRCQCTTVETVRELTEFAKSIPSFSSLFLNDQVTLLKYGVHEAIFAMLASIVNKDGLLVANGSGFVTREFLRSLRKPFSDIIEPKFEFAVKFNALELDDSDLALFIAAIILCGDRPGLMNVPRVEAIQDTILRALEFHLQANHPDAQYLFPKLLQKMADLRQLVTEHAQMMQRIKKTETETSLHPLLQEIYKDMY
Method: ERF_US_NR_hPPARD is a cell-based, single-readout assay that uses extracted gene-proteins in a cell-line assay. Measurements were taken 5 hours after chemical dosing in a 384-well plate. See PPARdelta Human NHR Cell Based Agonist Protein-Protein Interaction Assay, DiscoverX.ERF_US_NR_hPPARD is an assay component calculated from the ERF_US_NR_hPPARD assay. It is designed to measure radioligand binding using a type of binding reporter as detected by scintillation counting with radiometry technology.Data from the assay component ERF_US_NR_hPPARD was analyzed at the assay endpoint, ERF_US_NR_hPPARD, in the positive analysis fitting direction relative to DMSO as the negative control and baseline of activity. Using a type of binding reporter, gain-of-signal activity can be used to understand changes in binding as they relate to gene PPARD. To generalize the intended target to other relatable targets, this assay endpoint is annotated to the nuclear receptor intended target family, where the subfamily is non-steroidal.
Cells were seeded in a total volume of 20 uL into white walled, 384-well microplates and incubated at 37C overnight prior to testing. Briefly, intermediate dilution of sample stocks was performed to generate 5X sample in assay buffer. 5 uL of 5X sample was added to cells and incubated at 37C for 300 minutes. […] The results are expressed as a percent efficacy of the control ligand.
`O=C(CC(=O)C(F)(F)C(F)(F)C(F)(F)F)c1cccs1` was tested, and the outcome was “inactive”.
`O=C(O)CCC(F)(F)C(F)(F)C(F)(F)F` was tested, and the outcome was “inactive”.
